Compound activity as filed in PubChem BioAssay.
Hits are enriched below; roughly 1.6% of the tested compounds scored in any of these assays.
KCNQ2 enhance: enhances the rat KCNQ2 potassium channel; O88943; CHO-K1 KCNQ2, FluxOR thallium flux fluorescence; active compounds read high; B-score at 10 µM; 0.54% of 310,000 active; AID 2239;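 active = fluorescence ratio B-score at least 3 SD of library B-scores, with initial fluorescence B-score within 3 of them, cut at about 5.3 in these data; same plate scores as AID 2156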;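 note: B-score of peak minus minimum over baseline fluorescence ratio after K+ and Tl+ stimulus; positive B-score means potentiation of KCNQ2 with more thallium influx and brighter signal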
Target sequence (O88943 whole entry, looked up): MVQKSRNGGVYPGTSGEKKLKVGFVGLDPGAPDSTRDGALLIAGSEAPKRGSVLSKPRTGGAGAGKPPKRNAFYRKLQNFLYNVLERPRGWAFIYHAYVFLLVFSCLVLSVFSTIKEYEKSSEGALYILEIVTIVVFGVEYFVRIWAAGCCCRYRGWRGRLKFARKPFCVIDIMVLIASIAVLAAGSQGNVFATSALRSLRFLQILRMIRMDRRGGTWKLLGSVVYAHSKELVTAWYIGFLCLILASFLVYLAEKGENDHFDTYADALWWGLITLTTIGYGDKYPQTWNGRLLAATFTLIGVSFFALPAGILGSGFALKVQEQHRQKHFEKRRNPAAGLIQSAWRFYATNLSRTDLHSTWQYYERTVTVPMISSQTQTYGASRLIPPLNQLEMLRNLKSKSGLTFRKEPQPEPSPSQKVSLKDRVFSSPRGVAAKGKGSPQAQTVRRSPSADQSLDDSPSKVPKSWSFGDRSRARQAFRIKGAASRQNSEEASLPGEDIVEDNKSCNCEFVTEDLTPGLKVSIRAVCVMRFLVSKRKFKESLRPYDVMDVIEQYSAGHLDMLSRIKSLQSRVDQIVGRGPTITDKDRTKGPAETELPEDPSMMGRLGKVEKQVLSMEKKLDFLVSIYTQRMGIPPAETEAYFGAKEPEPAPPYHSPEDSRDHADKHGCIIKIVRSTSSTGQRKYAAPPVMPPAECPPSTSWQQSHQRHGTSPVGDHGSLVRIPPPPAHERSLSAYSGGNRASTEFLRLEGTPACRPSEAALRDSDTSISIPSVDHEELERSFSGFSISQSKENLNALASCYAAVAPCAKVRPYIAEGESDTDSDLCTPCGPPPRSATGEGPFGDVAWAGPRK
KCNQ2 inh: KCNQ2 (rat) channel inhibition; O88943; CHO-K1 KCNQ2, FluxOR thallium flux, 20 min; active compounds read low; B-score at 10 µM; 1.1% of 310,000 active;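 active = fluorescence ratio B-score at most minus 3 library SDs, with starting brightness B-score within 2 library SDs, cut at about -5.5 in these data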
Numbers without * were called inactive; i = inactive; nt = no result shown.

SMILES | KCNQ2 enhance | KCNQ2 inh
Cc1sc(NC(=O)COc2ccccc2)c(C#N)c1-c1ccccc1 | nt | i
CCC(=O)N1CCc2cc(S(=O)(=O)CCC(=O)NC(C)CC)ccc21 (configuration not stated) | 1.2 | i
COC(=O)c1ccc(/C=N/N2CCN(Cc3ccccc3Cl)CC2)cc1 | nt | i
Cc1cc(NC(=O)CCC(=O)N(CCc2ccccc2)C(C(=O)NC2CCCC2)c2ccco2)no1 (configuration not stated) | 2.8 | i
CCOC(=O)c1ccc2nc(C(F)(F)F)[nH]c(=O)c2c1 | nt | i
CN(C(=O)COC(=O)c1cc(S(=O)(=O)N2CCCCC2)ccc1N1CCOCC1)C1CCS(=O)(=O)C1 (configuration not stated) | 0.57 | i
COC(=O)C(C(C)C)N1CCc2c(C)nc3c(C#N)cnn3c21 (configuration not stated) | nt | i
O=C(Nc1ccc(F)cc1F)c1cccn1-c1ncc(C(F)(F)F)cc1Cl | nt | i
COc1ccc2c(c1)Sc1ccccc1N2CCN(C)C | nt | i
CC(C)(C)NC(=O)CN(C(=O)c1ccc(CN2CCOCC2)o1)c1ccc2c(c1)OCCO2 | 0.07 | i
Cc1nc2c(C(=O)NCCc3ccccc3Cl)c[nH]n2c(=O)c1Cl | 7.2* | i
Cc1ccccc1-c1nc(C#N)c(N2CCC(C)CC2)o1 | -8.1 | -8.1*
COc1ccc(S(=O)(=O)N(CC(=O)NCc2ccccn2)Cc2ccccc2)cc1 | nt | i
N#Cc1c(N)nc2c(c1-c1cccs1)CCCC2 | 0.39 | i
Cc1ccc(NC(=O)c2ccc(NCCN)c([N+](=O)[O-])c2)cc1 | nt | i
Cc1ccc(Cl)cc1N1CCN(S(=O)(=O)c2c(C)[nH]c(C)c2C(=O)N2CCCCC2)CC1 | -7.2 | -7.2*
Cc1ccc(-c2cccc(C(=O)NCCc3ccccc3)n2)c2ccccc12 | -6.3 | -6.3*
O=C(O)COc1ccc(NC(=O)C(c2ccccc2)c2ccccc2)cc1 | nt | i
Cc1onc(-c2ccc(Cl)cc2)c1-c1ccnc(SCC(=O)Nc2ccc(C(C)C)cc2)n1 | -5.6 | -5.6*
Cc1ccc(S(=O)(=O)c2c(C)nn(C(C)(C)C)c2OC(=O)CC(C)C)cc1 | -7.6 | -7.6*
Fc1ccccc1CN1CCCCCCC1 | nt | i
O=C(CSc1nnc2ccc(-c3cccnc3)nn12)Nc1ccc(F)cc1 | nt | i
CC(C)(c1ccccc1)c1ccc(OCC(O)CNC2CCN(Cc3ccccc3)CC2)cc1 (configuration not stated) | -8.3 | -8.3*
Cc1cc(C)c(C(=O)NC2CCCc3c2cnn3-c2cccc(C)c2C)o1 (configuration not stated) | -6.6 | -6.6*
O=C(N/C(=C\c1ccc(Br)cc1)C(=O)N1CCOCC1)c1ccc([N+](=O)[O-])cc1 | -5.9 | -5.9*
SMILES | KCNQ2 enhance | KCNQ2 inh
CCN(CC)S(=O)(=O)c1cc(NC(=O)COc2ccc(C#N)cc2OC)ccc1C | nt | i
O=C(NC1CCCCC1)N(Cc1ccc(F)cc1)Cc1nc2ccccc2c(=O)[nH]1 | nt | i
Cc1[nH]c2ccc(C(=O)N3CCN(c4ccccc4Cl)CC3)cc2c1C | -6.5 | -6.5*
CCc1noc(C)c1C(=O)N(CC)CC(=O)Nc1ccccc1C(F)(F)F | 0.74 | i
CCCCN(C)CCC(=O)Nc1ccc(OC)cc1OC | nt | i
Cn1c(=O)c(/C=C/c2ccc(F)cc2)nc2ccccc21 | -5.9 | -5.9*
CC(C)(C)NC(=O)CSc1nnc(-c2ccccn2)n1Cc1ccccc1 | 8.1* | i
O=[N+]([O-])c1ccc(N2CCC(=NOCc3ccc(Cl)cc3)CC2)cc1 | -5.7 | -5.7*
CCN1CCN(c2ccc(S(=O)(=O)N3CCCCC3)cc2NC(=O)c2cccc(C(F)(F)F)c2)CC1 | nt | i
CCCn1c(=O)c2c(C(=O)OCC)cc(-c3ccco3)nc2n(CCC)c1=O | nt | i
COc1cccc(C(=O)Nc2cccc3ccccc23)c1OC | -6.2 | -6.2*
CC1=NN(C(=O)c2cccnc2)C(O)(C(F)(F)F)C1 (configuration not stated) | 11* | i
O=C1c2ccccc2OC2(C=Cc3ccccc3O2)N1Cc1ccccc1 (configuration not stated) | -8.3 | -8.3*
O=C(COc1ccc(Cl)cc1Cl)NC(=O)N1CCCCC1 | nt | i
CCc1nc(SCC(=O)Nc2cc(C)on2)c2c(=O)n(C)c(=O)n(C)c2n1 | 0.93 | i
COc1ccc(Cl)cc1C(=O)N(Cc1nc(-c2cccc(C)c2)no1)C(C)C | nt | i
CCCn1c(NCc2ccc3c(c2)OCO3)nc2ccccc21 | nt | i
CC(C)(C)c1ccc(C(=O)c2c[nH]c(C(=O)NCCCn3ccnc3)c2)cc1 | nt | i
Nc1ccc(C(=O)N2CCCC2)cc1CS(=O)(=O)c1ccc(Cl)cc1 | nt | i
CCc1nc(SCC(N)=O)c2c(=O)n(C)c(=O)n(C)c2n1 | 0.95 | i
Cc1cccc(OCc2nnc(SCC(=O)N(C(C)C)C(C)C)n2Cc2ccco2)c1C | -7.7 | -7.7*
CCCNc1c(F)c(F)c2c(C)c3ccccc3nc2c1F | nt | i
COc1ccccc1NC(C)C(=O)N/N=C/c1ccccc1OCc1cccc(Br)c1 (configuration not stated) | -6.3 | -6.3*
CCCCn1c(=N)n(CC(O)COc2ccc(C)cc2)c2ccccc21 (configuration not stated) | nt | i
COc1ccc(-c2nnn(Cc3ccccc3F)n2)cc1 | nt | i
SMILES | KCNQ2 enhance | KCNQ2 inh
COc1cc(NC(=O)c2cccs2)cc(OC)c1 | 6.6* | i
CCOc1ccc(Cc2nnc(N)s2)cc1OCC | 0.58 | i
O=C(O)c1ccc(-n2cccc2/C=N\NC(=O)c2cc3cc(Br)ccc3o2)cc1 | 4.8 | i
COC(=O)COc1c(Cl)cc(Cl)c2ccc(C)nc12 | nt | i
COc1cccc(NC(=O)NCCc2ccc(Cl)cc2)c1 | nt | i
CC(C)CCNC(=O)CCS(=O)(=O)c1cccc2nonc12 | 1.6 | i
Cc1ccc(-n2nc3c(=O)n(C(C)C(=O)NCc4ccccc4Cl)nc(C)c3c2C)cc1 (configuration not stated) | -8.1 | -8.1*
COc1nc(-c2ccccc2)ncc1S(=O)(=O)c1ccccc1 | nt | i
COCCn1c(=NC(=O)c2ccc(S(=O)(=O)N3CCc4ccccc4C3)cc2)sc2cc(OC)ccc21 | nt | i
Cc1ccc(/C=C/C(=O)c2ccccc(=O)c2O)c(C)c1 | 5.9* | i
Cn1ccnc1Sc1nc(Nc2cccc(Cl)c2)nc(N2CCOCC2)n1 | -6.2 | -6.2*
Cc1ccc(C(=O)NCC(c2ccco2)N2CCc3ccccc32)cc1C (configuration not stated) | -6.2 | -6.2*
N#Cc1nc(COc2cccc(Cl)c2)oc1N1CCN(c2ccccc2)CC1 | nt | i
CCOC(=O)c1ccc(N2C(=O)C(C)=C(C)C2=O)cc1 | nt | i
CCOC(=O)CSc1nnc(Cc2ccccc2)n1-c1cccc(Cl)c1 | nt | i
CCCn1nnnc1NCc1cccc(OC)c1 | nt | i
CC(C)(C)n1nc2c(c1NC(=O)COc1ccc(Cl)cc1)CSC2 | nt | i
Cn1c(N2CCN(C(c3ccccc3)c3ccccc3)CC2)nc2ccccc21 | -12 | -12*
CC(C)/C(=N/Nc1ccccc1[N+](=O)[O-])c1ccccc1 | -6.4 | -6.4*
COc1cc(C)ccc1OCCOCCN(C)Cc1ccccc1 | 0.85 | i
CCOC(=O)CSc1ncc(-c2ccc([N+](=O)[O-])cc2)[nH]1 | 2.1 | i
